Laboratory results reported in PubChem BioAssay (NCI).
Compounds without any hit were thinned out: in the full panel of roughly 83,000, 20% have a hit.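 The test compound was applied at a single concentration to cells in 96-well plates for 48 hours, and percent growth was recorded.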 Activity calls are given as the source filed them. The calls were made as follows: active = growth percent below 10; inactive = the rest.

Experiments:
Assay in all cases: NCI-60 one-dose screen, 48 h (100 = growth as untreated, 0 = no growth, -100 = all killed)
Conditions in all cases: 10 µM unless noted
NCI-H226 lung = tested on: NCI-H226 lung
NCI-H322M lung = tested on: NCI-H322M lung
HOP-62 NSCLC = tested on: HOP-62 NSCLC
NCI-H460 lung = tested on: NCI-H460 lung
HOP-92 NSCLC = tested on: HOP-92 NSCLC
NCI-H522 lung = tested on: NCI-H522 lung
A549/ATCC NSCLC = tested on: A549/ATCC NSCLC
786-0 renal = tested on: 786-0 renal
COLO 205 colon = tested on: COLO 205 colon
DU-145 prostate = tested on: DU-145 prostate

Measured: growth

COc1cc(/C=C/C(=O)c2ccc(C)cc2)ccc1Oc1nc(NCCO)nc(N2CCOCC2)n1
active: 786-0 renal -50.7%
inactive: NCI-H226 lung 52% | NCI-H322M lung 102% | HOP-62 NSCLC 104% | NCI-H460 lung 69.2% | HOP-92 NSCLC 63.6% | NCI-H522 lung 76.9% | A549/ATCC NSCLC 97% | COLO 205 colon 107% | DU-145 prostate 87%

Cc1cccc2sc(/N=C(\N)C(Cl)(Cl)Cl)nc12
inactive: NCI-H226 lung 100% | NCI-H322M lung 103% | HOP-62 NSCLC 81.5% | NCI-H460 lung 100% | HOP-92 NSCLC 101% | NCI-H522 lung 95.7% | A549/ATCC NSCLC 92.2% | 786-0 renal 93.9% | COLO 205 colon 110% | DU-145 prostate 92.2%

COc1cc(/C=C/C(=O)c2ccc(F)cc2)ccc1Oc1nc(NCCO)nc(N2CCOCC2)n1
inactive: NCI-H226 lung 87.8% | NCI-H322M lung 97.4% | HOP-62 NSCLC 102% | NCI-H460 lung 94.2% | HOP-92 NSCLC 94.2% | NCI-H522 lung 64.9% | A549/ATCC NSCLC 101% | 786-0 renal 98.3% | COLO 205 colon 122% | DU-145 prostate 98.4%

N#Cc1c(-c2ccc(Cl)cc2)nc(SCc2ccccc2)nc1N1CCNCC1
inactive: NCI-H226 lung 89.4% | NCI-H322M lung 79.6% | HOP-62 NSCLC 78.9% | HOP-92 NSCLC 21.8% | NCI-H522 lung 92.4% | A549/ATCC NSCLC 66.7% | 786-0 renal 64.3% | DU-145 prostate 63.8%
active: NCI-H460 lung -45.6% | COLO 205 colon -8%

Clc1ccc2oc3c(NCCCn4ccnc4)c4ccccc4nc3c2c1
active: NCI-H460 lung -25.9% | 786-0 renal 6.65%
inactive: NCI-H226 lung 40% | NCI-H322M lung 41.5% | HOP-62 NSCLC 66.2% | HOP-92 NSCLC 47.2% | NCI-H522 lung 48.3% | A549/ATCC NSCLC 32.7% | COLO 205 colon 55.2% | DU-145 prostate 21.9%

COc1cc(OC)c(C2SCC(=O)N2Nc2ncnc3ccccc23)cc1OC (stereo not given)
inactive: NCI-H226 lung 107% | NCI-H322M lung 96.4% | HOP-62 NSCLC 100% | NCI-H460 lung 111% | HOP-92 NSCLC 147% | NCI-H522 lung 98.9% | A549/ATCC NSCLC 104% | 786-0 renal 104% | COLO 205 colon 113% | DU-145 prostate 106%

CN1C(=O)N(c2ccccc2)C2N=C(N/N=C/c3ccccc3)SC21 (stereo not given)
inactive: NCI-H226 lung 58.7% | NCI-H322M lung 42.5% | HOP-62 NSCLC 39% | HOP-92 NSCLC 55.1% | A549/ATCC NSCLC 33% | 786-0 renal 33.9% | DU-145 prostate 19.6%
active: NCI-H460 lung 9.53% | NCI-H522 lung -12.3% | COLO 205 colon 3.78%

CN(C)CCCOc1c2ccc(Cl)cc2nc2c1oc1ccc(Cl)cc12
inactive: NCI-H322M lung 18.8% | HOP-62 NSCLC 32.8% | NCI-H522 lung 21%
active: NCI-H226 lung 1.15% | NCI-H460 lung -74.2% | HOP-92 NSCLC 3.27% | A549/ATCC NSCLC -45.3% | 786-0 renal -93.2% | COLO 205 colon -11.1% | DU-145 prostate -75.7%

C=CCn1c(SCC(=O)c2ccc(Br)cc2)nnc1-c1c[nH]c2ccccc12
inactive: NCI-H226 lung 90.1% | NCI-H322M lung 99.5% | HOP-62 NSCLC 103% | NCI-H460 lung 106% | HOP-92 NSCLC 91.4% | NCI-H522 lung 96.3% | A549/ATCC NSCLC 103% | 786-0 renal 98.6% | COLO 205 colon 108% | DU-145 prostate 106%

O=C(NNc1nc2cc(F)ccc2n2c(CN3CC4(COC4)C3)ccc12)c1cnccn1
active: NCI-H226 lung 7.31% | NCI-H460 lung -7.69% | NCI-H522 lung 2.26% | 786-0 renal -6.84%
inactive: NCI-H322M lung 22.7% | HOP-62 NSCLC 23% | HOP-92 NSCLC 45.2% | A549/ATCC NSCLC 13.2% | COLO 205 colon 20.2% | DU-145 prostate 24.8%

Cc1ccc(-c2nc(C(Cl)Cl)nc3cc(-c4ccccc4)nn23)cc1
inactive: NCI-H226 lung 76.4% | 786-0 renal 62.4%
active: NCI-H322M lung -36.8% | HOP-62 NSCLC -16.7% | NCI-H460 lung -73.5% | HOP-92 NSCLC -3.62% | NCI-H522 lung 1.72% | A549/ATCC NSCLC -56.3% | COLO 205 colon -69.4% | DU-145 prostate -26.3%

COc1cc(/C=C/C(=O)c2cc(OC)c(OC)c(OC)c2)ccc1Oc1nc(NCCO)nc(N2CCOCC2)n1
active: NCI-H226 lung -1.45% | HOP-62 NSCLC 1.11% | NCI-H460 lung -51.6% | NCI-H522 lung -11.1% | A549/ATCC NSCLC 6.84% | 786-0 renal -5.28% | COLO 205 colon 3.69%
inactive: NCI-H322M lung 24% | HOP-92 NSCLC 13.5% | DU-145 prostate 12.6%

COc1cc2nc(-c3ccc(C(F)(F)F)cc3)cc(OCCCNCC3CCCO3)c2cc1OC (stereo not given)
active: 786-0 renal -55.2%
inactive: NCI-H226 lung 54.3% | NCI-H322M lung 57.2% | HOP-62 NSCLC 53.8% | NCI-H460 lung 21.8% | HOP-92 NSCLC 26.3% | NCI-H522 lung 41.8% | A549/ATCC NSCLC 37.3% | COLO 205 colon 23.3% | DU-145 prostate 36.7%

CCOC(=O)c1c(NC(=O)c2cccc(C(F)(F)F)c2)sc2cc(O)ccc12
inactive: NCI-H226 lung 98.1% | NCI-H322M lung 98% | HOP-62 NSCLC 99.3% | NCI-H460 lung 99.9% | HOP-92 NSCLC 102% | NCI-H522 lung 81.3% | A549/ATCC NSCLC 101% | 786-0 renal 109% | COLO 205 colon 107% | DU-145 prostate 98.9%

COC1CCN(Cc2ccc3c(NNC(=O)c4cnccn4)nc4cc(F)ccc4n23)C1 (stereo not given)
active: NCI-H460 lung 6.39% | NCI-H522 lung 7.95%
inactive: NCI-H226 lung 28.9% | NCI-H322M lung 30.8% | HOP-62 NSCLC 30.4% | HOP-92 NSCLC 40.4% | A549/ATCC NSCLC 18.9% | 786-0 renal 12.7% | COLO 205 colon 12.5% | DU-145 prostate 34.8%

COc1ccc(-n2c(SCC(=O)Nc3ccc(-c4nc5ccccc5[nH]4)cc3)nc3ccccc3c2=O)cc1
inactive: NCI-H226 lung 48.5% | NCI-H322M lung 51.9% | HOP-62 NSCLC 89.4% | COLO 205 colon 77.5%
active: NCI-H460 lung -55.9% | HOP-92 NSCLC -33.3% | NCI-H522 lung -32.9% | A549/ATCC NSCLC -24.4% | 786-0 renal -95.4% | DU-145 prostate 6.71%

O=C(c1ccc(O)cc1)C1[C@H](c2ccc(Cl)cc2)[C@@H](c2ccccc2)NC12C(=O)Nc1ccc(Cl)cc12 (stereo not given in full)
inactive: NCI-H226 lung 42.3% | NCI-H322M lung 61.2% | HOP-62 NSCLC 64.6% | NCI-H460 lung 20.6% | HOP-92 NSCLC 35.2% | NCI-H522 lung 71.7% | A549/ATCC NSCLC 33.5% | 786-0 renal 52.3% | COLO 205 colon 61% | DU-145 prostate 52.4%

CCN1CCN(S(=O)(=O)c2oc(-c3ccc(Cl)cc3)nc2C#N)CC1
inactive: NCI-H226 lung 106% | NCI-H322M lung 96.5% | HOP-62 NSCLC 108% | NCI-H460 lung 105% | HOP-92 NSCLC 36.7% | A549/ATCC NSCLC 95.6% | COLO 205 colon 65.5% | DU-145 prostate 81.7%
active: NCI-H522 lung -63% | 786-0 renal -49.7%

C#Cc1nc(C2=C(C)/C(=N/OCc3ccccc3)CC2)cs1
active: HOP-92 NSCLC -79.2% | NCI-H522 lung -56.9% | 786-0 renal -95.7%
inactive: NCI-H226 lung 48.4% | NCI-H322M lung 92.6% | HOP-62 NSCLC 55.6% | NCI-H460 lung 39.6% | A549/ATCC NSCLC 84.5% | COLO 205 colon 83.5% | DU-145 prostate 88.5%

C=CCn1c(SCC(=O)c2ccccc2)nnc1-c1c[nH]c2ccccc12
inactive: NCI-H226 lung 87.8% | NCI-H322M lung 102% | HOP-62 NSCLC 92.5% | NCI-H460 lung 107% | HOP-92 NSCLC 81.3% | NCI-H522 lung 97.8% | A549/ATCC NSCLC 100% | 786-0 renal 101% | COLO 205 colon 122% | DU-145 prostate 109%

O=C1Nc2cc(Cl)ccc2/C1=C\c1ccc(OCc2ccc([N+](=O)[O-])cc2)cc1
inactive: NCI-H226 lung 81% | NCI-H322M lung 75.1% | HOP-62 NSCLC 79.8% | NCI-H460 lung 59.9% | HOP-92 NSCLC 45.8% | NCI-H522 lung 66.9% | A549/ATCC NSCLC 78% | 786-0 renal 51% | COLO 205 colon 92.9% | DU-145 prostate 79.9%

Cn1cc(-c2cc(N)n3nc(-c4cn(C)c5ccc(F)cc45)cc3n2)c2cc(F)ccc21
active: NCI-H460 lung -23.2% | 786-0 renal -87.7%
inactive: NCI-H226 lung 106% | NCI-H322M lung 71.2% | HOP-62 NSCLC 92% | HOP-92 NSCLC 75.7% | NCI-H522 lung 28.6% | A549/ATCC NSCLC 18.5% | COLO 205 colon 115% | DU-145 prostate 44.8%

COc1cc(-c2nc3ccc(-c4nnc(SCC(=O)Nc5ccc(C(C)=O)cc5)o4)cc3[nH]2)cc(OC)c1OC
inactive: NCI-H226 lung 105% | NCI-H322M lung 99.5% | HOP-62 NSCLC 98.7% | NCI-H460 lung 103% | HOP-92 NSCLC 92.5% | NCI-H522 lung 99.5% | A549/ATCC NSCLC 99.9% | 786-0 renal 106% | COLO 205 colon 110% | DU-145 prostate 115%

N/C(=N\c1nc2c(Br)cccc2s1)C(Br)Br
inactive: NCI-H226 lung 48.9% | NCI-H322M lung 31.8% | HOP-62 NSCLC 39.8% | A549/ATCC NSCLC 21.8%
active: NCI-H460 lung -20.4% | HOP-92 NSCLC -3.75% | NCI-H522 lung -75.1% | 786-0 renal -14.3% | COLO 205 colon 1.7% | DU-145 prostate -21.8%

COc1cc2nc(-c3ccc(Cl)cc3)cc(OCCCNCC3CCCO3)c2cc1OC (stereo not given)
inactive: NCI-H226 lung 75.8% | NCI-H322M lung 66.7% | HOP-62 NSCLC 64.3% | NCI-H460 lung 30.2% | HOP-92 NSCLC 35.4% | NCI-H522 lung 45.1% | A549/ATCC NSCLC 53.2% | 786-0 renal 43.3% | COLO 205 colon 33.5% | DU-145 prostate 49.2%

CCOC(=O)c1csc(NC(=O)CSc2nc3sc4c(c3c(=O)n2-c2ccc(Cl)cc2)CCCC4)n1
inactive: NCI-H226 lung 101% | NCI-H322M lung 101% | HOP-62 NSCLC 101% | NCI-H460 lung 100% | HOP-92 NSCLC 77.8% | NCI-H522 lung 93.3% | A549/ATCC NSCLC 98.6% | 786-0 renal 103% | COLO 205 colon 133% | DU-145 prostate 107%

CN1C(=S)N(C)C2C1NN=C1SC(c3ccccc3)=CC(=O)N12 (stereo not given)
inactive: NCI-H226 lung 83.6% | NCI-H322M lung 104% | HOP-62 NSCLC 109% | NCI-H460 lung 103% | HOP-92 NSCLC 72.8% | NCI-H522 lung 87.2% | A549/ATCC NSCLC 93.7% | 786-0 renal 98% | COLO 205 colon 111% | DU-145 prostate 106%
